From PubChem BioAssay (Tox21) come the findings set out here.

Results filed as inconclusive are left out. A structure can be active in one record and inactive in another. Calls of active or inactive are those of the source. Unless noted, calls come from the whole dose curve; as a rule, active = well fitted curve in the direction sought with a large enough effect in the repeat runs; inconclusive = weak or mixed curves; inactive = no such curve, though single readings can be large; an effect the other way counts as inactive or inconclusive.

Assay [1] addresses Thyrotropin receptor (Homo sapiens) (UniProt P16473). Briefly: qHTS assay to identify small molecule antagonists of the thyroid stimulating hormone receptor (TSHR) signaling pathway (AID 1259385; calls by dose curve; note: nearly all actives have a fitted effect of over 20% in size). The essentials:
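TSHR-HEK293 cells were plated and held 18 h at 37C/5% CO2, then given compound plus Ro20-1724 and stimulated with TSH at 1.5 ng/mL final. After 30 min at room temperature, cAMP was detected with cAMP-d2/anti-cAMP-cryptate (1 h) by fluorescence.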

Assay [2] can be described thus: qHTS assay to identify small molecule agonists of the estrogen receptor alpha (ER-alpha) signaling pathway in the presence of an antagonist - cell viability counter screen (AID 1259386).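 Note: series mostly up to about 92 µM; cells exposed to compounds for 22 h at 37 °C before the viability read; nearly all actives have a fitted effect of over 30% in size.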 The essentials: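 Viability counter screen using VM7Luc4E2 (full-length ER-alpha, four ERE-luciferase). The cells were treated with compounds alongside ICI-182,780 10.0nM for 22hr, and live-cell protease fluorescence was quantified with CellTiter-Fluor.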

Assay [3] addresses Progesterone receptor (Homo sapiens) (UniProt P06401). Briefly: qHTS assay to identify small molecule agonists of the progesterone receptor (PR) signaling pathway (AID 1346784; calls by dose curve; note: nearly all actives have a fitted effect of over 30% in size; note: potency is the fitted concentration of half-maximal effect). The essentials: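 PR-UAS-bla HEK 293T cells (beta-lactamase reporter under UAS) in 2% charcoal-stripped FBS, dosed with 23 nL compound after 6 hr, incubated 16hr at 37C. LiveBLAzer B/G FRET substrate added, fluorescence read after 2 hours.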

Assay [4] shares this target. Briefly: qHTS assay to identify small molecule antagonists of the progesterone receptor (PR) signaling pathway (AID 1346795; active = well fitted inhibition curve with a large enough effect in the signal ratio in the repeat runs, not every such curve was filed as active; the % refers to the signal ratio). In short, it runs like this: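 PR-UAS-bla HEK293T cells with beta-lactamase reporter under UAS control, in 2% charcoal-stripped FBS, treated with compounds plus 1 nM promegestone (R5020, final) for 16 hr at 37C. Read-out: FRET beta-lactamase substrate fluorescence after 2 hr at room temperature.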

A short description of assay [5]: qHTS assay to identify small molecule antagonists of the progesterone receptor (PR) signaling pathway - cell viability counter screen (AID 1346798). Note: series mostly up to about 92 µM; nearly all actives have a fitted effect of over 50% in size. The essentials:
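PR-UAS-bla HEK293T cells, 3,000/well in 2% charcoal-stripped FBS medium, dosed with compounds plus R5020 agonist and incubated 16 h at 37C. Viability then measured in the same wells by CellTiter-Glo luminescence after 30 min at RT.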

Assay [6] in a line: qHTS assay to identify small molecule agonists of the progesterone receptor (PR) signaling pathway - cell viability counter screen (AID 1346799; calls by dose curve; note: nearly all actives have a fitted effect of over 45% in size). The essentials:
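Counter screen in the PR-UAS-bla HEK293T wells (2% charcoal-stripped FBS, 16 h compound exposure at 37 C) after the bla read. CellTiter-Glo added, 30 min at room temperature, luminescence read as cell viability.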

Assay [7] is described as follows: qHTS assay to identify small molecule antagonists of the TGF-beta/Smad signaling pathway - cell viability counter screen (AID 1346824). Note: nearly all actives have a fitted effect of over 50% in size. In short, it runs like this: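 SBE-bla HEK 293T cells were plated overnight at 37 C, then given compounds in DMSO plus TGF-beta1 (added as 0.25 ng/mL solution) for 5 hr. After the bla read, CellTiter-Glo was added to the same wells and luminescence read after 30 min at room temperature.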

The nature of assay [8]: qHTS assay to identify small molecule agonists of the TGF-beta/Smad signaling pathway - cell viability counter screen (AID 1346829). Note: top concentration of the series differs between compounds; nearly all actives have a fitted effect of over 45% in size. The essentials: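 After overnight seating at 37 C and 5% CO2, reporter cells got compounds for 5 hr and FRET substrate for 2 hr; cell viability then came from CellTiter-Glo luminescence.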
A short description of assay [9]: qHTS assay to identify small molecule agonists of the TGF-beta/Smad signaling pathway (AID 1346859; active = well fitted activation curve with a large enough effect in the signal ratio in the repeat runs, not every such curve was filed as active; the % refers to the signal ratio; note: series mostly up to about 77 µM). The essentials:
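SBE-bla HEK293T cells plated overnight, then compound exposure for 5 h at 37 C. Beta-lactamase reporter read with LiveBLAzer B/G FRET substrate after 2 h at room temperature, fluorescence at 405 nm excitation, 460/530 nm emission.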

Assay [10] addresses Thyrotropin-releasing hormone receptor (Homo sapiens) (UniProt P34981). Kind of assay: qHTS assay to identify small molecule antagonists of the thyrotropin-releasing hormone receptor (TRHR) signaling pathway (AID 1346877; active = well fitted inhibition curve with a large enough effect in the repeat runs, not every such curve was filed as active; note: series mostly up to about 51 µM). The essentials: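 Following an 18 h incubation at 37 °C and a 2 h calcium dye load, TRHR-HEK293 cells were exposed to compound (5 min, room temperature) and challenged with TRH, 1 nM final.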
% is set by controls: 0 for no effect and ±100 for the full control effect.

Sequence of Progesterone receptor (Homo sapiens) (P06401 whole entry, looked up): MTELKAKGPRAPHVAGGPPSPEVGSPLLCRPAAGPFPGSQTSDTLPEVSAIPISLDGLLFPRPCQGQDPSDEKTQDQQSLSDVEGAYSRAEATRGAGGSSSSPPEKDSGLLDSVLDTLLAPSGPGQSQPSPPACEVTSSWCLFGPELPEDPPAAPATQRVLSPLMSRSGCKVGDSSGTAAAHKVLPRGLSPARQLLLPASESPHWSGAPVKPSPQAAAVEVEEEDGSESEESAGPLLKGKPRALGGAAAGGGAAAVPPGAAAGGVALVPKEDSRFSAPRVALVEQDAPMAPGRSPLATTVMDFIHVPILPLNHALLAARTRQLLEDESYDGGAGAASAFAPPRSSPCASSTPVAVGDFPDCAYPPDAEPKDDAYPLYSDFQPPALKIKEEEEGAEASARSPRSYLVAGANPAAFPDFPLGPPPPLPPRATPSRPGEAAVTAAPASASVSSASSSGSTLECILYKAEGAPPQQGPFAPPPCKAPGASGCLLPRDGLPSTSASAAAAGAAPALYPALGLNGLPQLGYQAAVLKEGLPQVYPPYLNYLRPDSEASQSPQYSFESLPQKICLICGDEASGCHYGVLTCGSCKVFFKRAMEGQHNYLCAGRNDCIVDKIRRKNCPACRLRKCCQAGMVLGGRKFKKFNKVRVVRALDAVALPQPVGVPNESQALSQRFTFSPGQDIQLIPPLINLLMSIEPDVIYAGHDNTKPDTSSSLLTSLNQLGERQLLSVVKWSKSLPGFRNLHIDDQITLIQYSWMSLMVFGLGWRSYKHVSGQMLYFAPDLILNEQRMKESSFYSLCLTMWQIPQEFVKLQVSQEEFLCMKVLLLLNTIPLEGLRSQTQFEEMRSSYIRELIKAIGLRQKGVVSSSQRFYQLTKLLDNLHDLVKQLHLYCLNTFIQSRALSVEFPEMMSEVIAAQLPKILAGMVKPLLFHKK
Sequence of Thyrotropin-releasing hormone receptor (Homo sapiens) (P34981 whole entry, looked up): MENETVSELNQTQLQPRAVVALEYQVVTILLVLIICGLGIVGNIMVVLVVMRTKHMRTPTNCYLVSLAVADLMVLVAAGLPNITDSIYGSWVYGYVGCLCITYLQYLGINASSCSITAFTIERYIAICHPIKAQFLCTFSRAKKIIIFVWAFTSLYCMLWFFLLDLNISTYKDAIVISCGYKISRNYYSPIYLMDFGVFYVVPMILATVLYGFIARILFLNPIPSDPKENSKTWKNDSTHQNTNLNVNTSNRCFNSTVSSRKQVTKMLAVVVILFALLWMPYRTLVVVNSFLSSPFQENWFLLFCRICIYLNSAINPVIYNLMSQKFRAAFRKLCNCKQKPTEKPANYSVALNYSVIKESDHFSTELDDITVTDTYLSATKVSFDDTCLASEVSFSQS
Sequence of Thyrotropin receptor (Homo sapiens) (P16473 whole entry, looked up): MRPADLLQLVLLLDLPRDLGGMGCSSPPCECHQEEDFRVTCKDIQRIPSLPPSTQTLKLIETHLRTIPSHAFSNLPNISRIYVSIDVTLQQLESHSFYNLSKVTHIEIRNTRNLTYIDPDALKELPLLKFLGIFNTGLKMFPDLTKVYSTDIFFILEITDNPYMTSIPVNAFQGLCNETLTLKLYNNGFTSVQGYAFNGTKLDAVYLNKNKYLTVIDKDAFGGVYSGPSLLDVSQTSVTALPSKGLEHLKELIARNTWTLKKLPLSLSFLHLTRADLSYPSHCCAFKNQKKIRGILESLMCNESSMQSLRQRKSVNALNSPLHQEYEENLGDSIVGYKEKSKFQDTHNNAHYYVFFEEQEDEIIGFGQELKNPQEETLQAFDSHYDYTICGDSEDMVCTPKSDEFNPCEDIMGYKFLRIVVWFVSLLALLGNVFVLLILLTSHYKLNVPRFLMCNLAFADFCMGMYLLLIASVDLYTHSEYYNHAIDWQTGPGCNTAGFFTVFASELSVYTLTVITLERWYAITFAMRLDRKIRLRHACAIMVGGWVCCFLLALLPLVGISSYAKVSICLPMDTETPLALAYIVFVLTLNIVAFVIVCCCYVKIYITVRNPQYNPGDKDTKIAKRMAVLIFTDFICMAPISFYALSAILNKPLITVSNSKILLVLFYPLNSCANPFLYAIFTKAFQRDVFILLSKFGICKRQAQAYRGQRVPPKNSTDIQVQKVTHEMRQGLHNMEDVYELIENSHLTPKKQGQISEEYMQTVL

With `COc1cc(CCN)cc(OC)c1OC`, the result in [1], in assay [7] and in assay [9] was inactive. Also, the Potency result in assay [2], in assay [3], in [4], in assay [5], in assay [6] and in assay [8] was “inactive” each time.
Regarding `COP(=O)(O)OC`, the molecule was classed as inactive in [1], in assay [7] and in [9]. The Potency entry in assay [2], in assay [3], in assay [4], in assay [5], in [6] and in assay [8] was “inactive” throughout. Moreover, the Potency result in [10] is “inactive”.
For the molecule `C=CCN1CC[C@]23CCCC[C@H]2[C@H]1Cc1ccc(O)cc13`, the call in assay [1], in assay [7] and in assay [9] was inactive. Moreover, the Potency entry in assay [2], in assay [3], in [4], in assay [5], in assay [6] and in assay [8] was “inactive” throughout. In addition, the Potency entry in assay [10] was “inactive”.
As to `Cc1ccc2c(c1)C1CN(C)CCC1N2` (configuration not stated), the values for the activity change, negative = inhibition in assay [1] and in assay [4] were 8.62% [at 19 µM] (inactive) and 5.78% [at 18.9 µM] (inactive), respectively. The activity change, negative = cytotoxicity in [2] was -4.97% [at 19 µM] (inactive); in assay [5] it was -15.8% [at 18.9 µM] (inactive); in [6] it was -23.2% [at 19 µM] (inactive); in [8] it was -8.68% [at 15.8 µM] (inactive). Also, the activation in [3] is -0.799% [at 19 µM] (inactive). The viability change, negative = cytotoxic in assay [7] is 0.721% [at 15.8 µM] (inactive).
Take `O=P(O)(O)c1ccccc1`: the molecule was classed as inactive in assay [1], in [7] and in [9]. Moreover, the Potency entry in [2], in assay [3], in assay [4], in assay [5], in [6] and in assay [8] was “inactive” throughout. Moreover, the Potency entry in assay [10] is “inactive”.
For `CCC1(c2ccccc2)CCC(=O)NC1=O` (configuration not stated), the molecule was classed as inactive in [1], in [7] and in [9]. In addition, the Potency entry in assay [2], in assay [3], in assay [4], in assay [5], in assay [6] and in assay [8] was “inactive” throughout. In [10], the Potency entry is “inactive”.
As to `NNC(N)=O`, the molecule was classed as inactive in assay [1], in assay [7] and in [9]. Moreover, the Potency entry in assay [2], in assay [3], in assay [4], in [5], in assay [6] and in assay [8] was “inactive” each time. For the same molecule, the Potency entry in assay [10] was “inactive”.
As to `CC(C)c1ccc(O)cc1`, the result in assay [1], in [7] and in assay [9] was inactive. Moreover, the Potency entry in [2], in assay [3], in assay [4], in assay [5], in [6] and in [8] was “inactive” in each case. In addition, in assay [10], the Potency result was “inactive”.
Take `O=S1(=O)OCCO1`: the molecule was classed as inactive in assay [1], in assay [7] and in assay [9]. Further, the Potency entry in assay [2], in assay [3], in assay [4], in assay [5], in assay [6] and in assay [8] was “inactive” throughout. Besides, in assay [10], the Potency entry is “inactive”.
As to `[O-][Br+2]([O-])O`, the result in assay [1], in assay [7] and in assay [9] was inactive. For the same molecule, the Potency entry in assay [2], in assay [3], in assay [4], in assay [5], in assay [6] and in [8] was “inactive” in each case. For the same molecule, in assay [10], the Potency entry is “inactive”.
Take `CC1NCCOC1c1ccccc1` (configuration not stated): the outcome in [1], in [7] and in assay [9] was inactive. Also, the Potency result in assay [2], in [3], in assay [4], in [5], in assay [6] and in [8] was “inactive” throughout. Moreover, the Potency result in assay [10] is “inactive”.
Take `CCC(C(N)=O)N1CCCC1=O` (configuration not stated): the call in [1] and in assay [7] was inactive. Also, the Potency entry in [2], in assay [3], in assay [4], in assay [5], in assay [6] and in assay [8] was “inactive” throughout. In addition, the Potency result in [10] was “inactive”.
Regarding `C[C@@H](N)[C@@H](O)c1ccccc1`, the molecule was classed as inactive in assay [1], in [7] and in assay [9]. Further, the Potency result in assay [2], in assay [3], in assay [4], in [5], in [8] and in assay [10] was “inactive” each time.
In the case of `CC(C)(O)C(Cl)(Cl)Cl`, the outcome in assay [1], in assay [7] and in assay [9] was inactive. In addition, the Potency result in assay [2], in assay [3], in [4], in assay [5] and in assay [6] was “inactive” throughout.
Turning to `CCOC(=O)CC(SP(=S)(OC)OC)C(=O)OCC` (configuration not stated), the molecule was called inactive in assay [1] and in [7]. Further, the Potency result in assay [2], in [4], in [5], in assay [6], in [8] and in assay [10] was “inactive” each time. The Potency in assay [3] is 1.37 µM (active) and inactive.
`C#CCOC(=O)/C=C(C)/C=C/CC(C)CCCC(C)C` (configuration not stated): the outcome in [1] and in [7] was inactive. The Potency entry in assay [2], in [3], in [4], in assay [5], in [6] and in [8] was “inactive” in each case. Also, the Potency result in assay [10] was “inactive”.
With `CCOP(=S)(OCC)SCCl`, the result in assay [1], in assay [7] and in assay [9] was inactive. In addition, the Potency result in assay [2], in assay [3], in assay [4], in [5], in [6] and in assay [10] was “inactive” each time.
For the molecule `CCC(C)C(C)(COC(N)=O)COC(N)=O` (configuration not stated), the outcome in assay [1], in assay [7] and in assay [9] was inactive. Also, the Potency result in [2], in [3], in assay [4], in assay [5], in [6] and in assay [10] was “inactive” throughout.
As to `NCC1(CC(=O)O)CCCCC1`, the call in assay [1], in [7] and in [9] was inactive. Also, the Potency result in assay [2], in assay [3], in assay [4], in assay [5], in assay [6] and in assay [8] was “inactive” each time. Further, the Potency entry in assay [10] was “inactive”.
Take `NNCc1ccccc1`: the result in [1], in [7] and in [9] was inactive. The Potency result in [2], in [3], in assay [4], in assay [5], in assay [8] and in assay [10] was “inactive” throughout.
As for `BrCCc1ccccc1`, the outcome in assay [1], in [7] and in assay [9] was inactive. The Potency result in assay [2], in assay [3], in assay [4], in assay [5], in [6] and in [10] was “inactive” each time.
Turning to `C=C(Cl)CCl`, the call in assay [1] and in assay [7] was inactive. Further, the Potency result in [2], in [3], in assay [4], in [5], in [6] and in assay [8] was “inactive” each time. In addition, the Potency result in [10] is “inactive”.
Consider `COC[C@@H](NC(C)=O)C(=O)NCc1ccccc1`, for which the outcome in assay [1], in [7] and in assay [9] was inactive. The Potency entry in [2], in assay [3], in assay [4], in assay [5] and in assay [8] was “inactive” each time.
Consider `O=C(Cl)CCl`, for which the molecule was classed as inactive in assay [1] and in [7]. Further, the Potency entry in assay [2], in [3], in [4], in [5], in assay [6] and in assay [8] was “inactive” each time. Moreover, the Potency entry in assay [10] is “inactive”.
With `C[C@H](N)C(=O)c1ccccc1`, the molecule was classed as inactive in [1] and in assay [7]. Besides, the Potency result in assay [2], in assay [3], in [4], in assay [5], in assay [6] and in [8] was “inactive” in each case. Also, the Potency result in [10] was “inactive”.
